Data reported in ChEMBL document CHEMBL4888484, “Replenishing the malaria drug discovery pipeline: Screening and hit evaluation of the MMV Hit Generation Library 1 (HGL1) against asexual blood stage Plasmodium falciparum ,using a nano luciferase reporter read-out” (2022).
Hit rate of the full screen: of about 4,800 compounds, about 410 (8.5%) showed an effect of 50% or more. The entries come from a sample that favours strong results as a whole.

Each compound was assayed on Plasmodium falciparum (assay: Confirmatory screen in NF54 pLDH assay, in single point, at 2uM, 72h). Settings: timepoint 72 hour.
Assay type: functional, Erythrocyte

| Structure (SMILES) | % Inhibition |
| --- | --- |
| CC[N+](CC)(CC(=O)OC1CC2CCC1(C)C2(C)C)CC(=O)OC1CC2CCC1(C)C2(C)C (configuration not stated) | 92% |
| O=C(NCc1ccc2c(c1)OCO2)C(F)(F)C(F)(F)C(F)(F)C(F)(F)C(=O)NCc1ccc2c(c1)OCO2 | -19% |
| Cc1ccc(NC(=O)c2c(C)nc3sc(C(=O)NCc4ccccc4)c(N)c3c2-c2cccs2)c(C)c1 | 11% |
| COc1ccc(Cl)cc1NC(=O)Cc1c(C)nc2nc(-c3ccccc3C)nn2c1C | 6% |
| CCN1c2cc(C(=O)N3CCCCC3)ccc2C(=O)N2CCCCC[C@H]21 | 6% |
| Cc1noc(C)c1CC(=O)Nc1cccc(-c2nnco2)c1 | 9% |
| CCc1ccc(NC(=O)[C@@H]2CCn3c(C(=O)c4ccccc4)ccc32)cc1 | 6% |
| Brc1cncnc1N1CCC[C@H](c2nnn[nH]2)C1 | -7% |
| CCCN1CCC(NCc2ccc(-c3cccc(Cl)c3Cl)o2)CC1 | 98% |
| Nc1nccnc1C(=O)Nc1c(-c2ccccc2)ncn1C1CC1 | 3% |
| CCC(C)(C)C(=O)N1CCC[C@@H]1CCc1ncc(C)n1C(C)C | 14% |
| NC1(c2noc([C@@H]3CCCO3)n2)CCCCCC1 | 13% |
| Cc1ccccc1N1C(O)=Nc2ccccc2S1(=O)=O | -19% |
| O=S1(=O)CCN(C2CCN(Cc3c(F)cccc3F)CC2)CC1 | 14% |
| O=C(CCNC(=O)C1CC1c1c(F)cccc1Cl)NC1CCS(=O)(=O)C1 (configuration not stated) | -19% |
| O=C(CN1CCN(Cc2ccccc2F)C1=O)NC1CCCCCCC1 | -2% |
| Cc1nnc(NC(c2cnc3ccccc3c2)[C@H]2C[C@@H](O)C2)s1 (some centres not stated) | 12% |
| COc1cccc(C(=O)C[n+]2cc(-c3ccc(Br)cc3)n(C)c2N)c1 | 4% |
| CCOc1cc(CNCCCn2ccnc2)ccc1OCc1ccccc1 | 23% |
| Cc1cnccc1NCCNC1CCN(c2ccc(Cl)cc2)CC1 | 96% |
| COc1cccc(CNCCCN2CCOCC2)c1OCc1ccc(Cl)cc1Cl | 12% |
| O=C(Nc1ncc(Cc2ccc(Cl)c(C(F)(F)F)c2)s1)c1ccc2nnsc2c1 | 10% |
| Cc1nnc2sc(-c3cnn(-c4ccccn4)c3C(F)(F)F)nn12 | -4% |

| Structure (SMILES) | % Inhibition |
| --- | --- |
| Cc1cc2nc(C)c(=O)n(Cc3ccc(C(=O)NCc4ccco4)cc3)c2cc1C | 8% |
| COc1ccc(C)c2sc(N(CCCn3ccnc3)C(=O)Cc3ccc(F)cc3)nc12 | 85% |
| CC(=O)N(CCN1CCOCC1)[C@H]1CCN(S(=O)(=O)c2cccc(Cl)c2)C1 | 9% |
| COCCN(Cc1c(-c2ccccc2)noc1N1CCN(C)CC1)C(=O)c1ccc(C)cc1 | 12% |
| N[C@H]1C[C@H](c2cc(NCCCc3cccnc3)nc(C3CC3)n2)C1 | 77% |
| Cc1ccccc1C(=O)NCc1nn(C2CCCC2)c2c1COCC2 | 6% |
| CCN(CC(=O)Nc1ccc2c(c1)OCCO2)C(=O)CCc1c(C)noc1Cl | 5% |
| COc1ccc(CN2CC(C)OC3(CCOC3)C2)cc1Cl (configuration not stated) | 6% |
| O=C1[C@H](c2cccnc2)N(CCCc2ccccc2)C(=O)CN1c1ccccc1 | -15% |
| Cc1ccc(C)c(C(=O)Cn2nc3ccc(-c4ccc(Cl)cc4)nn3c2=O)c1 | 6% |
| Cc1cc([C@H](Nc2ccccn2)c2cccnc2)c(NC(=O)c2ccccc2)s1 | 4% |
| CC1CCCC(C)N1C(=O)CN(C)c1cccc2cccnc12 (configuration not stated) | 4% |
| CC(C)N1CCC(NC(=O)NCC2CCCCCCC2)CC1 | 6% |
| O=C(NCC1CC12CCc1ccccc12)NC1CC2CCC1O2 (configuration not stated) | 1% |
| CCN(C[C@H](C)C#N)C(=O)C(=O)Nc1ccc(F)cc1Cl | 13% |
| Oc1ccccc1CNc1cccc2cccnc12 | 97% |
| O=C(CNc1cc(F)c(F)cc1F)NC(=O)NCC(F)(F)F | -5% |
| Cc1cccc(N2C(=O)C3CC3C2=O)c1 (configuration not stated) | 8% |
| OC(CC(Nc1ccc(Cl)cc1)c1ccccc1)c1ccccc1 (configuration not stated) | -7% |
| CC1CCCN(c2nc(O)c3c(n2)NC(=O)CC3c2cccc(C(F)(F)F)c2)C1 (configuration not stated) | 9% |
| CCC(C)NCC(O)Cn1c(-c2ccccc2)c(-c2ccccc2)c2cc(C)ccc21 (configuration not stated) | 92% |
| COC[C@H]1[C@H](NC(=O)c2ncc(F)cc2F)[C@H]2CCO[C@H]21 | -17% |
| Cc1c([C@@H](NCc2ncccc2O)C(C)C)oc2ccccc12 | 94% |

| Structure (SMILES) | % Inhibition |
| --- | --- |
| NC(=O)CCc1ccc(S(=O)(=O)Cl)cc1 | 13% |
| C(=C\c1cc(/C=C/c2ccccc2)n2nnnc2n1)/c1ccccc1 | 5% |
| CN(CCNC(=O)CCc1cn(-c2ccccc2)nc1-c1ccc2c(c1)OCO2)C1CCCCC1 | 49% |
| Cn1c(CN2CCOC[C@@]23CCOC3)nnc1C1CC1 | 13% |
| O=C(Nc1nccnc1C(=O)O)c1ccc(Cl)cc1 | 14% |
| COc1ccc(-n2ncc3c(NCCNC(=O)c4ccccc4Cl)nc(C)nc32)cc1 | -27% |
| Cc1cc(C(=O)Nc2nc(-c3ccc4c(c3)CCC4)n[nH]2)no1 | 7% |
| CN(C)c1cc(C(=O)N2CCOC3CCCCC32)ccn1 (configuration not stated) | 3% |
| CCc1cc(C(=O)N2CCCCCC2)c2c(C3CC3)nn(-c3ccc(F)cc3)c2n1 | 5% |
| Cc1csc(NC(=O)NCCc2cc(F)cc3c2OCOC3)n1 | -14% |
| CCc1sc(N(C(=O)Cc2ccccc2)c2ccc(C)cc2C)nc1-c1ccc(Cl)cc1 | 12% |
| Cc1nnc(N2CC[C@H](c3nnc[nH]3)C2)s1 | 4% |
| Cc1ccc(S(=O)(=O)N(CC(=O)NC2CCN(C)CC2)c2cccc(Cl)c2)cc1 | 2% |
| COc1ccc(OC)c(CCNC(=O)Cn2ccc3cc(S(=O)(=O)N4CCCC4)ccc32)c1 | 11% |
| N#Cc1cc(O)c(-c2c(O)n[nH]c2-c2ccccc2)cc1C#N | 10% |
| Cc1ccc(C(=O)N2CC(n3cnnc3C)C2)cc1F | -17% |
| Cc1cc(NC(=O)[C@H](C)OC(=O)c2ccc3c(c2)OCC(=O)N3)on1 | -19% |
| CCc1ccc(CS(=O)(=O)NC(=O)c2cn3ccnc3s2)cc1 | 4% |
| O=C1C[C@H](c2cccnc2)c2cnn(C3CCCC3)c2N1 | 16% |
| O=C(c1ccccc1)c1ccc(O)c(CN2CCCN(c3ccc(C(F)(F)F)cn3)CC2)c1O | 80% |
| O=C1C[C@H](c2nc3cc(Cl)ccc3o2)CN1c1ccc(F)cc1 | -13% |
